Measured values published in PubChem BioAssay (NCI).
Compounds without any hit were thinned out: in the full panel of roughly 83,000, 20% have a hit.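 Step 1: grow cells in 96-well plates. Step 2: add test compound at a single concentration. Step 3: incubate 48 h. Step 4: record percent growth.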 Unmarked numbers belong to inactive results. Calls of active or inactive are those of the source. Rule for the calls: active = growth percent below 10; inactive = the rest.

How the values were obtained:
Assay in all cases: NCI-60 one-dose screen, 48 h (100 = growth as untreated, 0 = no growth, -100 = all killed)
Settings in all cases: 10 µM unless noted
[1] = test system: SR leukemia
[2] = test system: RPMI-8226 leukemia
[3] = test system: OVCAR-8 ovarian
[4] = test system: OVCAR-5 ovarian
[5] = test system: OVCAR-4 ovarian
[6] = test system: SK-OV-3 ovarian
[7] = test system: IGROV1 ovarian
[8] = test system: HS 578T breast
[9] = test system: NCI/ADR-RES ovarian
[10] = test system: T-47D breast
[11] = test system: MDA-MB-435 melanoma
[12] = test system: SW-620 colon
[13] = test system: MCF7 breast
[14] = test system: HCT-116 colon
[15] = test system: HCC-2998 colon
[16] = test system: KM12 colon
[17] = test system: BT-549 breast
[18] = test system: OVCAR-3 ovarian

`COc1cc(OCc2cccc(Br)c2C)cc(OC)c1C=O` gave a growth [1] of 82.6%, a growth [2] of 52.8% and a growth [3] of 89.9%. It also gave a growth [4] of 55.5%, a growth [5] of 67.7% and a growth [6] of 94.8%. It also gave a growth [7] of 61.8%, a growth [8] of 89.1% and a growth [9] of 89.7%. The growth [10] was 37.8%, the growth [11] was 87.8% and the growth [12] was 88.6%. For the same molecule, the growth [13] was 63.9%, the growth [14] was 68% and the growth [15] was 96.5%. For the same molecule, the growth [16] was 94.5%.
In the case of `COc1cc(-c2nc3sccn3c2-c2ccnc(NCCNS(=O)(=O)c3ccccc3)n2)ccc1F`, the growth [1] is reported as 45.3%, the growth [2] is reported as 31% and the growth [3] is reported as 46.1%. The growth [4] was 113%, the growth [5] was 52.3% and the growth [6] was 52.5%. The growth [7] was 43.1%, the growth [8] was 69.6% and the growth [9] was 47%. It also gave a growth [10] of 14.3%, a growth [17] of 67.8% and a growth [11] of 26%. The growth [12] was 86.4%, the growth [13] was 37.9% and the growth [14] was 42.6%. It also gave a growth [15] of 96.5% and a growth [16] of 17.1%.
With `CCCCCCCCCCCCCCCCCCOc1ccccc1CC(=O)OCC[N+](C)(C)C` the growth [1] was 11.1%, the growth [2] was 40.9% and the growth [3] was 5.15% (active). It also gave a growth [4] of 31.8%, a growth [5] of 20% and a growth [6] of 56.2%. For the same molecule, the growth [7] was -61.4% (active), the growth [18] was 16.5% and the growth [8] was 17.1%. It also gave a growth [10] of 28.8%, a growth [17] of 46.5% and a growth [11] of 31.5%. It also gave a growth [12] of 23.9%, a growth [14] of 30.6% and a growth [15] of 27.9%. The growth [16] was -27.4% (active).
Work on `CCc1ccc(CCCC(=O)O)cc1` yielded a growth [1] of 96.2%, a growth [2] of 103% and a growth [3] of 107%. The growth [4] was 98.3%, the growth [5] was 104% and the growth [6] was 100%. The growth [7] was 105%, the growth [18] was 108% and the growth [8] was 101%. For the same molecule, the growth [10] was 98.8%, the growth [17] was 101% and the growth [11] was 103%. It also gave a growth [12] of 108%, a growth [13] of 93.6% and a growth [14] of 98.1%. It also gave a growth [16] of 106%.
Work on `Fc1ccc(CNc2c3ccccc3nc3ccccc23)c(F)c1` yielded a growth [1] of 25.2%, a growth [2] of 28.3% and a growth [3] of 40.2%. The growth [4] was 51.7%, the growth [5] was -8.19% (active) and the growth [6] was 59.8%. For the same molecule, the growth [7] was 35.7%, the growth [8] was 75.4% and the growth [9] was 36.2%. For the same molecule, the growth [10] was 47.4%, the growth [17] was 82.8% and the growth [11] was 66.5%. The growth [12] was 29.8%, the growth [13] was 10.2% and the growth [14] was 14.2%. The growth [15] was 41.3% and the growth [16] was 60%.
In the case of `Clc1ccc2c(NC3CCC(N4CCOCC4)CC3)ccnc2c1` (configuration not stated), the growth [1] is reported as 55.2%, the growth [2] is reported as 58.2% and the growth [3] is reported as 69.1%. It also gave a growth [4] of 105%, a growth [5] of 56.7% and a growth [6] of 81.5%. It also gave a growth [7] of 131%, a growth [18] of 92.7% and a growth [8] of 83.8%. For the same molecule, the growth [10] was 58%, the growth [11] was 86.3% and the growth [12] was 85.4%. It also gave a growth [13] of 63.7%, a growth [14] of 47% and a growth [15] of 77.8%. It also gave a growth [16] of 96.4%.
For `CCCCCCC12CCC(=O)N1CCc1cncn12` (configuration not stated), the growth [1] was 116%, the growth [2] was 94.6% and the growth [3] was 101%. The growth [4] was 98.7%, the growth [5] was 119% and the growth [6] was 99.2%. The growth [7] was 105%, the growth [8] was 112% and the growth [9] was 104%. It also gave a growth [10] of 91.9%, a growth [17] of 114% and a growth [11] of 105%. The growth [12] was 102%, the growth [13] was 94.8% and the growth [14] was 106%. It also gave a growth [15] of 108% and a growth [16] of 113%.
Molecule `O=c1[nH]c(-c2ccccc2)nc2sc3cc(O)ccc3c12` has a growth [1] of 54.2%, a growth [2] of 82.3% and a growth [3] of 100%. For the same molecule, the growth [4] was 115%, the growth [5] was 80% and the growth [6] was 97.9%. For the same molecule, the growth [7] was 74.1%, the growth [8] was 89% and the growth [9] was 95.5%. The growth [10] was 93%, the growth [17] was 82.3% and the growth [11] was 85.9%. It also gave a growth [12] of 101%, a growth [13] of 73.8% and a growth [14] of 92.5%. It also gave a growth [15] of 95.9% and a growth [16] of 87.6%.
`COc1ccc(C(O)c2cc3c(N)c(C(=O)Nc4cccc(Br)c4)sc3nc2C)cc1` (configuration not stated) was tested, and the growth [1] was 8.67% (active), the growth [2] was 10.9% and the growth [3] was 13.1%. The growth [4] was 11.2%, the growth [5] was 39.7% and the growth [6] was 17.9%. For the same molecule, the growth [7] was 11.4%, the growth [8] was -6% (active) and the growth [9] was 13.1%. The growth [10] was 53.2%, the growth [17] was 3.53% (active) and the growth [11] was -33.4% (active). For the same molecule, the growth [12] was 23.7%, the growth [13] was 9.88% (active) and the growth [14] was 6.39% (active). For the same molecule, the growth [15] was -33.9% (active) and the growth [16] was 0.956% (active).
With `Nc1nc(-c2ccc(Cl)cc2)nc2c1sc(=S)n2-c1ccccc1` the growth [1] was -17.8% (active), the growth [2] was 45.5% and the growth [3] was 32.4%. The growth [4] was 62.6%, the growth [5] was -20.1% (active) and the growth [6] was 23.4%. It also gave a growth [7] of 44.9%, a growth [8] of 19.9% and a growth [9] of 43.8%. The growth [10] was 14.8%, the growth [17] was 54.9% and the growth [11] was 57.4%. For the same molecule, the growth [12] was 55.3%, the growth [13] was 57.6% and the growth [14] was 20.1%. It also gave a growth [15] of 72.3%.
With `O=C(NCc1ccc(Cl)cc1Cl)C1CCC(=O)N1c1cccs1` (configuration not stated) the growth [1] was 91.8%, the growth [2] was 95.5% and the growth [3] was 93.5%. For the same molecule, the growth [4] was 91.2%, the growth [5] was 97.5% and the growth [6] was 89.6%. The growth [7] was 92.4%, the growth [8] was 101% and the growth [9] was 83.9%. The growth [10] was 75.8%, the growth [17] was 86% and the growth [11] was 97.2%. The growth [12] was 106%, the growth [13] was 88% and the growth [14] was 79%. For the same molecule, the growth [16] was 101%.
In the case of `COc1cc2c(cc1OCCCN1CCN(CCCOc3cc4c(cc3OC)C(=O)N3CCC[C@H]3C=N4)CC1)C=CC(C)(C)O2`, the growth [1] is reported as -58.3% (active), the growth [2] is reported as -8.49% (active) and the growth [3] is reported as -56.7% (active). For the same molecule, the growth [4] was -80.7% (active), the growth [5] was -71.2% (active) and the growth [6] was -83.9% (active). For the same molecule, the growth [7] was -89.1% (active), the growth [8] was -77.9% (active) and the growth [9] was 32.6%. For the same molecule, the growth [10] was -55.2% (active), the growth [17] was -100% (active) and the growth [11] was -72.9% (active). The growth [12] was -100% (active), the growth [13] was -100% (active) and the growth [14] was -96% (active). The growth [15] was -82.1% (active) and the growth [16] was -82% (active).
`Nc1ncnc2c1N=C(c1ccc(Br)cc1)CC(c1cccc(Nc3ccnc4cc(C(F)(F)F)ccc34)c1)N2` (configuration not stated) was tested, and the growth [1] was 22.1%, the growth [2] was 12.7% and the growth [3] was 69.9%. For the same molecule, the growth [4] was 88.7%, the growth [5] was 76.8% and the growth [6] was 45.7%. The growth [7] was 65.7%, the growth [8] was 65% and the growth [9] was 66.9%. For the same molecule, the growth [10] was 68.6%, the growth [17] was 105% and the growth [11] was 38.3%. For the same molecule, the growth [12] was 64.1%, the growth [14] was 32.8% and the growth [15] was 67.2%. It also gave a growth [16] of 60.2%.
`CC(=O)c1c(C)nc2ccccc2c1/C=C/c1ccc(F)cc1` gave a growth [1] of 81.2%, a growth [2] of 66.5% and a growth [3] of 92.9%. The growth [4] was 97.7%, the growth [5] was 76.7% and the growth [6] was 100%. For the same molecule, the growth [7] was 85.1%, the growth [8] was 91.9% and the growth [9] was 67.6%. The growth [10] was 53.8%, the growth [17] was 87.1% and the growth [11] was 103%. It also gave a growth [12] of 97.1%, a growth [13] of 77.3% and a growth [14] of 74.6%. For the same molecule, the growth [16] was 90.7%.
In the case of `CCn1cc(C(=O)O)c(=O)c2cc(F)c(N3CCN(CC(=O)Nc4ccc(S(=O)(=O)Nc5nccc(C)n5)cc4)C(C)C3)c(F)c21` (configuration not stated), the growth [1] is reported as 103%, the growth [2] is reported as 109% and the growth [3] is reported as 105%. For the same molecule, the growth [4] was 98.5%, the growth [5] was 104% and the growth [6] was 113%. It also gave a growth [7] of 99.7%, a growth [18] of 113% and a growth [8] of 99.6%. For the same molecule, the growth [10] was 98.9%, the growth [17] was 132% and the growth [11] was 103%. For the same molecule, the growth [12] was 96.6%, the growth [14] was 104% and the growth [15] was 115%. The growth [16] was 100%.
With `C#Cc1c2c(c(OC)c3c1OCO3)[C@H]([C@H]1OC(=O)c3c1ccc(OC)c3OC)N(C)CC2` the growth [1] was 9.19% (active), the growth [2] was 100% and the growth [3] was 95.2%. For the same molecule, the growth [4] was 101%, the growth [5] was 92.7% and the growth [6] was 89.5%. It also gave a growth [7] of 82.5%, a growth [8] of 99.1% and a growth [9] of 59.6%. The growth [10] was 86.7%, the growth [17] was 90% and the growth [11] was 7.84% (active). The growth [12] was 84.5%, the growth [13] was 55.5% and the growth [14] was 89.8%. For the same molecule, the growth [15] was 86.4% and the growth [16] was 59.9%.
`Cc1ccc(C)n1-c1ccccc1-n1c(C)ccc1C` gave a growth [1] of 93.2%, a growth [2] of 148% and a growth [3] of 102%. The growth [4] was 118%, the growth [5] was 105% and the growth [6] was 109%. For the same molecule, the growth [7] was 92.9%, the growth [8] was 117% and the growth [9] was 116%. It also gave a growth [10] of 91.2%, a growth [17] of 104% and a growth [11] of 94.1%. It also gave a growth [12] of 139%, a growth [13] of 101% and a growth [14] of 104%. The growth [15] was 115% and the growth [16] was 117%.
In the case of `COc1ccc(-c2cc(-c3ccc(Cl)cc3)c(C#N)c(=O)n2Cc2ccc(C(=O)Nc3ccccc3N)cc2)cc1`, the growth [1] is reported as 40.9%, the growth [2] is reported as 57.1% and the growth [3] is reported as 92.8%. It also gave a growth [4] of 96.7%, a growth [5] of 76.3% and a growth [6] of 92.6%. The growth [7] was 78.3%, the growth [8] was 46.2% and the growth [9] was 71.2%. The growth [10] was 72.7%, the growth [17] was 56.5% and the growth [11] was 44.9%. For the same molecule, the growth [12] was 78.9%, the growth [13] was 40.1% and the growth [14] was 69.2%. For the same molecule, the growth [15] was 107% and the growth [16] was 57.3%.
